Measurements: PubChem BioAssay AID504684 (Southern Research Specialized Biocontainment Screening …, 2011)
Measured potencies and affinities stand elsewhere. The source made the active and inactive calls. No rule for the calls is given here.

Test: Vero cell cytotoxicity, cytotoxicity control for M. tuberculosis inhibitor project, purified and synthesized samples, set 3 (AID 504684)
Settings: series mostly up to 100 µM

Compound	outcome
Cc1cc(=O)[nH]c(=S)[nH]1	inactive
O=C(CSc1nc(O)cc(=O)[nH]1)Nc1ccccc1	inactive
CCSc1nc(C)c(C)c(=O)[nH]1	inactive
Cc1[nH]c(=S)[nH]c(=O)c1C	inactive
O=C(CSc1nc2ccccc2c(=O)[nH]1)NC1CCCCC1	inactive
CCOC(=O)COn1c2c(c3c4no[n+]([O-])c4ccc31)CCCC2	inactive
COC(=O)C(C)Oc1ccc(-c2nccc(-c3ccccn3)n2)cc1 (stereo not drawn)	inactive
COc1cc(NC(=O)C/C(C)=N/NC(=O)c2ccccn2)c(OC)cc1Cl	inactive
Cc1cc(=O)[nH]c(SCC(=O)Nc2ccccc2)n1	inactive
O=C(CSc1ccccn1)NC1CCCCC1	inactive
CCOC(=O)CSc1nc(C)c(C)c(=O)[nH]1	inactive
CCOC1OC(=O)C(Cl)=C1Nc1ccccc1C (stereo not drawn)	inactive
O=C(CSc1nccc(=O)[nH]1)Nc1ccc(N2CCOCC2)cc1	inactive
Cc1nc(SCC(=O)NC2CCCCC2)[nH]c(=O)c1C	inactive
Cc1c[nH]c(=S)[nH]c1=O	inactive
COC(=O)C1CC(=O)N(c2ccc(OCc3ccccc3Cl)cc2)C1 (stereo not drawn)	inactive
Cc1nc(SCC(N)=O)[nH]c(=O)c1C	inactive
Cc1ccc(NC(=O)COC(=O)CCc2c[nH]c3ccccc23)cc1[N+](=O)[O-]	inactive
CC[N+](C)(CC)CCCCOc1ccc2c(c1)C(=O)c1cc(OCCCC[N+](C)(CC)CC)ccc1-2	inactive
CC(=NCc1ccc2c(c1)OCO2)C1=C(O)c2ccccc2C1=O	inactive
O=C(CSc1ncccn1)NC1CCCCC1	inactive
CCOC(=O)COc1ccc(/C=C2\NC(=S)N(CC)C2=O)cc1	inactive
COC(=O)C(C)Oc1ccc(Cc2ncc(C(F)(F)F)cc2Cl)cc1 (stereo not drawn)	inactive
